Laboratory results as given in PubChem BioAssay (NCATS).
Inconclusive results are not listed. Where a call stands in place of a potency, no number is given. Values without a mark were called inactive. The source made the active and inactive calls. Calls come from the whole dose curve; as a rule, active = well fitted curve in the direction sought with a large enough effect; inconclusive = small, poorly fitted or top-dose-only effect, or another doubt; inactive = no such curve, though single readings can be large; an effect the other way counts as inactive or inconclusive.

Experiments:
[1] = biological target: Rap guanine nucleotide exchange factor 3 (Homo sapiens) (UniProt O95398); test: Confirmatory qHTS for antagonist of cAMP-regulated guanine nucleotide exchange factor 3 (EPAC1) (AID 1645880); details: EPAC1 Rap1B-BODIPY-GDP exchange, fluorescence; activity, negative = inhibition: at 115 µM (top of the series); note: nearly all actives have a fitted effect of over 55% in size; note: potency is the fitted concentration of half-maximal effect
Summary of the method: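 Nucleotide exchange uses 100 nM EPAC1, 250 nM RAP1B-BODIPY-GDP and 50 uM GDP, with compounds in a concentration-titration series. After 5 min at room temperature, fluorescence (480 nm ex/540 nm em) is read every 5 min for 30 min. Data are normalized to control ATA and DMSO.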

[2] = biological target: Rap guanine nucleotide exchange factor 3 (Homo sapiens) (UniProt O95398); test: Confirmatory qHTS for agonist of cAMP-regulated guanine nucleotide exchange factor 3 (EPAC1) (AID 1645881); note: nearly all actives have a fitted effect of over 75% in size; note: potency is the fitted concentration of half-maximal effect;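 for activation: EPAC1 catalysed release of BODIPY-GDP from Rap1B seen as fluorescence loss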
[3] = biological target: Rap guanine nucleotide exchange factor 4 (Homo sapiens) (UniProt Q8WZA2); test: Confirmatory qHTS for agonist of cAMP-regulated guanine nucleotide exchange factor 4 (EPAC2) (AID 1645884);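 note: nucleotide exchange releases bodipy-GDP from Rap1 and this lowers its fluorescence; nearly all actives have a fitted effect of over 65% in size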; note: potency is the fitted concentration of half-maximal effect
[4] = biological target: Rap guanine nucleotide exchange factor 3 (Homo sapiens) (UniProt O95398); test: Counterscreen qHTS for antagonist of cAMP-regulated guanine nucleotide exchange factor 3 (EPAC1) (AID 1645888);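 note: fluorescence loss as bound BODIPY-GDP is released from Rap1B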
Summary of the method: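 Measured: fluorescence of BODIPY-GDP bound to Rap1B, which falls as exchange proceeds. Conditions include 50 uM competing GDP, 5 and 30 min reads, and a later cAMP challenge for antagonist detection.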

Sequence of Rap guanine nucleotide exchange factor 3 (Homo sapiens) (O95398 whole entry, looked up): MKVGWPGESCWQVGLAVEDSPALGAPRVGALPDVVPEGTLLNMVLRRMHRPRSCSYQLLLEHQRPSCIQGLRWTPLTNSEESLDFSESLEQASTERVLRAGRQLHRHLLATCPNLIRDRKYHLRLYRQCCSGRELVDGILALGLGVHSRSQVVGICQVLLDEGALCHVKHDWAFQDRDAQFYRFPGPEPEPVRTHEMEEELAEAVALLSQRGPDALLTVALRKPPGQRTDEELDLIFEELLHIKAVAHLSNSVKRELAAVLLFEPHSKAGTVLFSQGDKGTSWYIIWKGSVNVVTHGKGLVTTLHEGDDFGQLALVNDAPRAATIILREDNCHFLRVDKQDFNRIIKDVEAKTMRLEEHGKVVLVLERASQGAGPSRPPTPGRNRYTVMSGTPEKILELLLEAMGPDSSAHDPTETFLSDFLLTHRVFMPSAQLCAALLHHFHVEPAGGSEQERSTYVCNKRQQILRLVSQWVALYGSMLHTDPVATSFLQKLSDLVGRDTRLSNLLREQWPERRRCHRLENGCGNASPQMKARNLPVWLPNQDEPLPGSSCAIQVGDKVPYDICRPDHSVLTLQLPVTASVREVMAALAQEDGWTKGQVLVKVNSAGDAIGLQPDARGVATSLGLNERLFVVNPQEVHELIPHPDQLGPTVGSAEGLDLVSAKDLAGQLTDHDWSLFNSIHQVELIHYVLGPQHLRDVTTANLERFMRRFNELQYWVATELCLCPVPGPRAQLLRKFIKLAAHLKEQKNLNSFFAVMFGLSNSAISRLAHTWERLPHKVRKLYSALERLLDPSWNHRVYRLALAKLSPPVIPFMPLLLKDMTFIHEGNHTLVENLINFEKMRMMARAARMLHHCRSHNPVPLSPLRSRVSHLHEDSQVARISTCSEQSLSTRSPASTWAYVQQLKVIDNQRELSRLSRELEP
Sequence of Rap guanine nucleotide exchange factor 4 (Homo sapiens) (Q8WZA2 whole entry, looked up): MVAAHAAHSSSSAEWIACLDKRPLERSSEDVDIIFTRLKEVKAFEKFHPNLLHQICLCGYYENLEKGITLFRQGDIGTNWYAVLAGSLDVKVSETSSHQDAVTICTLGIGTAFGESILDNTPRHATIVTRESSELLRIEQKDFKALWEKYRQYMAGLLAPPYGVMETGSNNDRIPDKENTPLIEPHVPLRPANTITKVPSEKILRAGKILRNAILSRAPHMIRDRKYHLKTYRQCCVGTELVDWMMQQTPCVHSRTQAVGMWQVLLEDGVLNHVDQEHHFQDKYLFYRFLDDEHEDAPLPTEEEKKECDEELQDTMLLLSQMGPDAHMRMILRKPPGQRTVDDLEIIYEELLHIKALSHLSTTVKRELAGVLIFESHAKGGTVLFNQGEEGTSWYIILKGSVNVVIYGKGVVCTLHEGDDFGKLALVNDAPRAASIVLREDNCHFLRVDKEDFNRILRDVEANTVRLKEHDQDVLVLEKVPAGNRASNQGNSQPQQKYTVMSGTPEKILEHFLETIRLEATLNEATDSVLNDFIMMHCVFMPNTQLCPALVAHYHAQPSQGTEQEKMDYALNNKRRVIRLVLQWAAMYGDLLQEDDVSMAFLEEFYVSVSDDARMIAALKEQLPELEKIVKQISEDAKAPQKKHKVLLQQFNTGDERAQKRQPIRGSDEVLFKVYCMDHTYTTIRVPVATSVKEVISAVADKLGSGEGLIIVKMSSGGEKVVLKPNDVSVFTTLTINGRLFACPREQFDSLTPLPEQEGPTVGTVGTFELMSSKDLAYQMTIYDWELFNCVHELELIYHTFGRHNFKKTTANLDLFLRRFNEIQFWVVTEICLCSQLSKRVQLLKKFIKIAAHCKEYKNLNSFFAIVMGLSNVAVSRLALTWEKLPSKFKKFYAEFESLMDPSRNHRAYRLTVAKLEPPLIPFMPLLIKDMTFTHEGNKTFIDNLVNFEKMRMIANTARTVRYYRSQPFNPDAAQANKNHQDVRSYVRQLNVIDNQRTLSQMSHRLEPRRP

SMILES | Potency [1] | Potency [2] | Potency [3] | Potency [4] | activation [3] | activity change, negative = inhibition [4]
CCOC(=O)CC1C(=O)NCCN1C(=O)c1cccc(C(F)(F)F)c1 (stereo not drawn) | inactive | inactive | inactive | inactive |  | 
CCN(CC1COc2ccccc2O1)C(=O)CN1C(=O)NC(C)(c2ccc(C)cc2)C1=O (stereo not drawn) | inactive | inactive | inactive | inactive |  | 
O=C(c1ccco1)N1CCn2cccc2C1c1ccccc1 (stereo not drawn) | inactive | inactive | inactive | inactive |  | 
COC(C(=O)Nc1ccc(Br)cc1F)c1ccccc1 (stereo not drawn) | inactive | inactive | inactive | inactive |  | 
Cc1ccc(CNc2cc(C)nc3nc(-c4cccc(C)c4)nn23)cc1 | inactive | inactive | inactive | inactive |  | 
CC(=O)C1C(=O)C=C(c2cccs2)CC1c1ccccc1 (stereo not drawn) | inactive | inactive |  |  | -4.19% [at 17.1 µM, percent relative to cAMP agonist control] | 2.3% [at 30.8 µM]
COC(=O)c1nc2nc(C)cc(=O)n2[nH]1 | inactive | inactive | inactive | inactive |  | 
COc1ccc2cc(/C=C3\SC(=S)NC3=O)c(N3CCOCC3)nc2c1 | 20 µM (active) | inactive |  |  | 0.207% [at 17.1 µM, percent relative to cAMP agonist control] | 3.21% [at 30.8 µM]
COCCN(C(=O)c1cc2c(s1)CCCCC2)c1c(N)n(Cc2ccccc2)c(=O)[nH]c1=O | inactive | inactive | inactive | inactive |  | 
CCn1c(O)c(/C=N/NC(=O)c2ccncc2)c(=O)n(CC)c1=S | inactive | 35.5 µM (active) | 25.1 µM (active) | inactive |  | 
O=C1/C(=C\c2cc([N+](=O)[O-])ccc2O)SC(=S)N1Cc1ccc(Cl)cc1 | 75.7 µM (active) | inactive | inactive | inactive |  | 
CCOC(=O)c1c(NC(=O)CSc2nc3ccc(C)cc3[nH]2)sc2c1CC(C)(C)NC2(C)C | inactive | inactive | inactive | inactive |  | 
COc1ccc(NC(=O)COC(=O)c2ccc(S(=O)(=O)N(C)c3ccccc3OC)cc2)cc1OC | inactive | inactive | inactive | inactive |  | 
COC(=O)C1=CN(Cc2cccs2)C=C(C(=O)OC)C1c1cccc(O)c1 | inactive | inactive | inactive | inactive |  | 
Cc1cccc(C(=O)Oc2ccc(/C=N/NC(=O)c3cc(O)cc(O)c3)cc2)c1 | 16.9 µM (active) | inactive | inactive | inactive |  | 
O=C(CSc1nc2nn(-c3ccccc3)c(=O)c-2c2n1CCCCC2)c1ccc(O)c(O)c1 | 2.39 µM (active) | inactive | inactive | inactive |  | 
CCN(CC)C(=O)Cn1c(SCCOc2ccc(Cl)cc2)nc2ccccc21 | inactive | inactive | inactive | inactive |  | 
COC(=O)C1=CN(c2c(C)cc(C)cc2C)C(N)=C(C#N)C1c1cccc(F)c1 (stereo not drawn) | inactive | inactive | inactive | inactive |  | 
CSc1nc(C)cc(C)c1S(=O)(=O)c1ccccc1C | inactive | inactive |  |  | 8.78% [at 17.1 µM, percent relative to cAMP agonist control] | -5.37% [at 30.8 µM]

SMILES | Potency [1] | Potency [2] | Potency [3] | Potency [4] | activation [3] | activity change, negative = inhibition [4]
NC1=C(Cl)C(=O)c2ccc(S(N)(=O)=O)cc2C1=O | 75.7 µM (active) | inactive | inactive | inactive |  | 
COc1ccccc1CN(C)CC(=O)Nc1ccccc1-c1ccccc1 | inactive | inactive | inactive | inactive |  | 
COc1cc(/C=C2\COC/C(=C\c3ccc(O)c(OC)c3)C2=O)ccc1O | 23.9 µM (active) | inactive | inactive | inactive |  | 
Cc1nn(-c2ccccc2)c(Cl)c1/C=N/Nc1ccc(S(=O)(=O)Nc2ccccc2C(=O)O)cc1[N+](=O)[O-] | 42.6 µM (active) | inactive | inactive | inactive |  | 
CCCOc1ccccc1NC(=O)c1c(-c2ccccc2)noc1C | inactive | inactive | inactive | inactive |  | 
COc1cc(/C=C2\C(=O)N(c3cccc(C(=O)O)c3)N=C2C)ccc1OCc1ccccc1 | 37.9 µM (active) | inactive | inactive | inactive |  | 
COC(=O)c1c(-c2ccc(OC)cc2)sc2ccc(OC)cc12 | inactive | inactive | inactive | inactive |  | 
Nc1[nH]n2c(=O)cc(-c3ccccc3)nc2c1N=Nc1ccc(S(N)(=O)=O)cc1 | inactive | inactive | inactive | inactive |  | 
COc1ccc(-c2csc(NC(=O)c3ccccc3NS(=O)(=O)c3ccc(F)c(F)c3)n2)cc1 | 22.4 µM (active) | inactive |  |  | -1.62% [at 17.1 µM, percent relative to cAMP agonist control] | -3.56% [at 30.8 µM]
Cc1oc2cc([N+](=O)[O-])c(O)c([N+](=O)[O-])c2c1C(=O)c1ccc(Br)cc1 | 75.7 µM (active) | inactive | inactive | inactive |  | 
COc1ccc(C(=O)N/N=C/c2ccc3cccc(OCc4ccccc4)c3n2)cc1 | inactive | inactive | inactive | inactive |  | 
O=C(O)c1ccc(/C=N/Nc2cccc(C(F)(F)F)c2)cc1 | inactive | inactive | inactive | inactive |  | 
O=C(Cc1ccccc1Cl)Nc1ccc(S(=O)(=O)N2CCOCC2)cc1 | inactive | inactive | inactive | inactive |  | 
Cc1ccc([N+](=O)[O-])cc1NC(=O)c1ccc(-c2ccccc2)cc1 | inactive | inactive | inactive | inactive |  | 
COc1cc(OC)c2c(-c3ccccc3)cc(=O)oc2c1C(CC(=O)N1CCOCC1)c1ccc2c(c1)OCO2 (stereo not drawn) | inactive | inactive |  |  | 1.13% [at 17.1 µM, percent relative to cAMP agonist control] | -9.45% [at 30.8 µM]
CCC(=O)NC(c1cccs1)c1cc([N+](=O)[O-])c2cccnc2c1O (stereo not drawn) | 42.6 µM (active) | inactive | inactive | inactive |  | 
Cn1c(N)c(C(=O)COC(=O)C2(c3ccc(Cl)cc3)CCCC2)c(=O)n(C)c1=O | inactive | inactive | inactive | inactive |  | 
Cc1nc2cc(-c3ccsc3-n3c(C)ccc3C)[nH]n2c(=O)c1Cl | 37.9 µM (active) | inactive | inactive | inactive |  | 
